Screening results deposited in PubChem BioAssay by several laboratories.
SENP6 inh = inhibitors of human SENP6 protease. Q9GZR1. Recombinant SENP6 catalytic domain, aminoluciferin luminescence. inhibition, % at 10 µM. hit rate 1.8% among 330,000;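 active = inhibition above about 50% at the single tested dose, limit read from the data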;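 also: plate controls were DMSO wells with enzyme for no effect and DMSO wells lacking enzyme for full effect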
SENP8 block-1 = inhibitors of human SENP8 protease; Q96LD8; purified SENP8, Z-RLRGG-aminoluciferin cleavage, luminescence; inhibition, % at 10 µM; hit rate 1.2% among 330,000; AID 2540; in the data active = inhibition above about 50%
Target sequence (Q96LD8 whole entry, looked up): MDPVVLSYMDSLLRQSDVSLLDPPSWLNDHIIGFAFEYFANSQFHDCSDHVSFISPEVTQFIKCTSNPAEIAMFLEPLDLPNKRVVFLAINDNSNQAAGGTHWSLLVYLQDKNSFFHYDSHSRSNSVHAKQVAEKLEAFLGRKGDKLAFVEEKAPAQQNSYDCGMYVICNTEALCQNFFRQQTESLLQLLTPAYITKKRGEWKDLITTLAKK
SENP7 block = blocks the human protease SENP7; Q9BQF6; recombinant SENP7, Z-RLRGG-aminoluciferin luminescence, 40 min; inhibition, % at 5 µM; hit rate 1.5% among 330,000; AID 434973;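 active = inhibition above about 50% at the single test dose, limit read from the data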;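 also: plate controls were DMSO with enzyme for no effect and no enzyme buffer wells for full effect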
SENP8 block-2 = blocks human SENP8 cleavage of Nedd8 substrate. Q96LD8. recombinant SENP8, Nedd8 substrate fluorescence. inhibition, % at 20 µM. hit rate 0.64% among 360,000; in the data active = inhibition mostly above about 40%, no sharp cut-off; inactive = mostly below about 27%
Platelet DG rel = platelet dense granule release activity; inhibition, %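 (compounds screened at 7.5 µM in platelet-rich plasma)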; human platelet-rich plasma, SFLLRN dense granule ATP release, luminescence; hit rate 0.22% among 300,000; AID 1663;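 active = mean replicate score, as percent of positive control, at or above 50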
SENP8 conf = confirmation of human SENP8 protease inhibitors; shares compounds with SENP7 block; Recombinant SENP8, Z-RLRGG-aminoluciferin luminescence, 60 min; inhibition, % at 12.5 µM; hit rate 40% among 6,200; AID 488912;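 active = mean inhibition across replicates above about 50%, limit read from the data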
SENP6 conf = human SENP6 inhibition, confirmed; hit rate 58% among 6,200; shares compounds with SENP7 block; inhibition, % at 12.5 µM; recombinant SENP6, Z-RLRGG-aminoluciferin luminescence; AID 488915
SENP7 conf = human SENP7 inhibition, confirmed; shares compounds with SENP7 block; recombinant SENP7, Z-RLRGG-aminoluciferin luminescence, 40 min; inhibition, % at 12.5 µM; hit rate 69% among 6,200; AID 488917
Casp3 SENP sel = selectivity test for SENP inhibitors: human caspase-3 inhibition. shares compounds with SENP7 block. purified caspase-3, Z-DEVD-aminoluciferin luminescence, 60 min. inhibition, % at 12.5 µM. hit rate 60% among 6,200. AID 488918;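 active = mean inhibition above about 50%, limit read from the data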;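 also: plate controls were enzyme with DMSO for no effect and wells without caspase-3 for full effect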
Target sequence (P42574 28-227 limits assumed): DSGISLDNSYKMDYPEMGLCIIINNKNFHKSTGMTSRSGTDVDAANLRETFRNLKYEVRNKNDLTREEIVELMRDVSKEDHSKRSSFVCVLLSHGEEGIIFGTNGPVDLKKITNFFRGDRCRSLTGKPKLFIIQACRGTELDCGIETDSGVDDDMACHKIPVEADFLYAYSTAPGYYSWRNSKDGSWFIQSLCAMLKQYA
Luc interf = counter-screen for SENP inhibitors: luminescence interference. shares compounds with SENP7 block. Pre-incubated SENP8/Z-RLRGG-aminoluciferin, luciferase luminescence interference. inhibition, % at 12.5 µM. hit rate 39% among 6,200;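 active = mean inhibition above about 50% when retested at one dose, limit read from the data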;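 also: plate controls were DMSO wells with completed reaction for no effect and substrate without enzyme for full effect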
Starred values were filed as active, the others as inactive; i = inactive; x = no result shown. An excerpt weighted towards active compounds, which were near 2.4% of everything screened.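 The calls were made as follows, unless noted: active = mean inhibition above about 50% in the one-dose retest (limit read from the data); inactive = the rest.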

SMILES	SENP6 inh	SENP8 block-1	SENP7 block	SENP8 block-2	Platelet DG rel	SENP8 conf	SENP6 conf	SENP7 conf	Casp3 SENP sel	Luc interf
Cc1ccc(S(=O)(=O)NC(=O)NN2CC3CCCC3C2)cc1 (configuration not stated)	0	-6	1	19	-9	x	x	x	x	x
Cc1ccccc1/C(N)=N/OC(=O)c1cccs1	74*	33	46	6	17	56*	55*	84*	80*	62*
Cc1cccc(N=Cc2cc3c(cc2[N+](=O)[O-])OCO3)c1	30	-5	-3	-116	6	x	x	x	x	x
O=C1CCC(NC(=O)c2ccccc2)C(=O)N1 (configuration not stated)	x	x	x	9	-23	x	x	x	x	x
C#CC(C)(O)C1CC(CC(=O)O)C1(C)C (configuration not stated)	x	x	x	9	x	x	x	x	x	x
Cc1ccsc1C(=O)Nc1ccc2c(c1)OCCO2	86*	85*	92*	-4	25	90*	90*	99*	95*	91*
O=C(O)c1cc(N/N=C/c2ccc(-c3ccccc3)cc2)ccc1Cl	x	x	x	-102	-28	x	x	x	x	x
O=C1N(c2ccccc2)CCN1c1ccccc1	83*	70*	89*	22	0	25	10	-6	-2	0
Cc1cc(/C(N)=N/OC(=O)c2ccccc2Cl)no1	81*	77*	88*	22	x	85*	84*	97*	93*	86*
O=C(COC(=O)c1ccc([N+](=O)[O-])s1)Nc1ccc(F)cc1	66*	69*	40	34	x	68*	88*	48	13	-5
COc1ccc(C(=O)NNC(=O)c2ccccn2)cc1	99*	97*	100*	8	77*	98*	99*	102*	98*	98*
O=C(COC(=O)/C=C/c1ccccc1[N+](=O)[O-])NCC(F)(F)F	-4	-6	-9	7	1	x	x	x	x	x
CCCCn1cc(S(=O)(=O)c2ccccc2)c(=O)c2cc(C)ccc21	15	-7	-10	13	-4	x	x	x	x	x
COc1cccc(-c2nc3ccc([N+](=O)[O-])cc3o2)c1	0	43	95*	0	12	49	56*	73*	49	8
O=C1NC(=S)N/C1=C/c1cc2c(cc1[N+](=O)[O-])OCO2	64*	75*	26	-106	-2	13	63*	24	4	0
CN(C(=O)c1ccc(NC(=O)c2ccco2)cc1)c1ccccc1	81*	61*	81*	5	40	13	69*	87*	88*	72*
Clc1ccc(-c2cn3cc(Cl)ccc3n2)cc1	82*	69*	93*	-182	10	27	42	45	40	15
O=C(Nc1ccc(-c2nc3cccnc3s2)cc1)C1CCCO1 (configuration not stated)	93*	90*	94*	-384	98*	95*	95*	101*	97*	79*
Cc1ccc(Sc2ncccc2N)cc1	67*	20	25	-32	0	-25	-16	-12	-10	-4
COc1cccc(C(=O)Nc2nc(-c3ccncc3)cs2)c1	1	-4	7	-15	2	x	x	x	x	x
CC1(C(=O)NS(=O)(=O)C2CC2)CCN(C(=O)c2ccc(F)cc2Cl)C1 (configuration not stated)	x	x	x	18	x	x	x	x	x	x
COc1ccc(O)c(C2(O)C(=O)c3ccccc3C2=O)c1	-20	-9	-4	0	1	x	x	x	x	x
Cc1ccc2nc(/C=C/c3cccc(F)c3)ccc2c1	50*	30	23	-300	2	8	8	56*	16	59*
O=[N+]([O-])c1cc(C(F)(F)F)ccc1N1CCC(O)CC1	-24	2	2	14	-4	x	x	x	x	x
